Assay results as given in ChEMBL document CHEMBL3988442, “University of Dundee, Small-Polar-MMV Screening Library” (2021).
Hit rate of the full screen: of about 48,000 compounds, about 13,000 (27%) showed an effect of 50% or more. This is one part of the list.

What follows are compounds tested on Wolbachia pipientis (assay: Anti-Wolbachia Cell-Based Screen). Conditions: 5 µM.
Type: functional
Parameters: scale not given: in the data most compounds retested in dose-response had high values

SMILES	Percent Effect [%]
O=C(C1SCCc2sccc21)N1CC(O)C1 (stereo not given)	-8.874
O=C(NCC(O)c1cccs1)c1cccc(Cl)c1 (stereo not given)	-18.24
Cc1cccc(NC(=O)c2ccc(OCc3nnnn3C)cc2)n1	107.3
Cc1ncsc1C(=O)NCC1CCC2(CCNCC2)CO1.Cl (stereo not given)	-19.17
O=C(NCCO)C1(CC2CC(c3ccc(F)cc3)=NO2)CCOCC1 (stereo not given)	103.4
Cc1cnn(CC2CN(c3ncnc4ccccc34)CCO2)c1 (stereo not given)	-26.67
Cc1n[nH]c(C)c1CCN(C)c1ccc(-c2nc(C3CC3)no2)cn1	5.085
CCc1noc(CCCC(=O)N2CCCC(c3ccn[nH]3)C2)n1 (stereo not given)	-18.93
COCC1CC2(CCN(C(=O)c3ccco3)CC2)CN1C(C)C.O=C(O)C(F)(F)F (stereo not given)	111.9
Cc1ccc(NC(=O)C2CCCN2C(=O)C2CC2)nc1 (stereo not given)	4.832
O=C(NCCOc1ccc(F)c(F)c1)NCc1cccc(CO)c1	-4.638
Cc1ccsc1C(=O)N1CC2CC1(C(=O)NCc1ccco1)C2	-21.25
O=C(N[C@@H]1CN(Cc2c[nH]nc2-c2ccccc2)C[C@H]1O)c1cc[nH]n1	121.8
COc1ccc(Oc2ncccc2NC(=O)N2CCOCC2C)cc1 (stereo not given)	-2.613
Cc1ccc(S(=O)(=O)N2CCC3(CC(C(=O)NCC4CC4)=NO3)C2)cc1 (stereo not given)	-17.63
Cn1cc(CN2CCc3ncnc(N4CCCC4)c3CC2)cn1	6.266
Cc1ccc(C(=O)N2CCCCC2c2[nH]ncc2S(C)(=O)=O)s1 (stereo not given)	77.94
CN1CCN(C2CCN(CC(=O)NCC(F)(F)F)CC2)C1=O	-4.835
COc1ccc(F)c(CNC2CCCc3nc(N(C)C)ncc32)c1 (stereo not given)	96.62
Nc1ncccc1C(=O)NCc1cccc(Br)c1	158
O=C(NCCC(=O)N1CCCc2ccccc21)c1c(O)cc(F)cc1F	3.729
COCCC(=O)NCCCOC1CCCc2ccccc21 (stereo not given)	3.193
Cn1cnnc1S(=O)(=O)Cc1cc(Cl)c2c(c1)OCCO2	-9.232
CC(C)c1ccc(OCCC(=O)N(C)CC(=O)N(C)C)cc1	-12.7
CC(C)Oc1cc(N2CCC(C(N)=O)CC2)nc(N)n1	11.1
COc1ccnc(C(=O)N2CCCC(c3noc(C)n3)C2)c1 (stereo not given)	-1.667
CN(Cc1ccnc2ccccc12)C1CCS(=O)(=O)C1.O=C(O)CC(O)(CC(=O)O)C(=O)O (stereo not given)	102.4
CC1CCN(C(=O)CSCCN2CCOCC2)CC1	94.74
Cc1nc(COC[C@@]23CCC[C@@H]2CN(Cc2cnn(C)c2)C3)cs1	93.55
CCCOc1ccc2ccccc2c1CN1CC[C@@]2(O)CCNC[C@H]2C1	3.118
